Test results reported in PubChem BioAssay (NCATS).
Inconclusive results are not listed. Entries that show only a call come without a potency. Activity calls are given as the source filed them. The call rests on the fitted dose curve; in most records, active means well fitted inhibition curve with a large enough effect; inconclusive means small, poorly fitted or top-dose-only effect; inactive means flat fitted curve, though single readings scatter.

Biological target: Calcium and integrin-binding protein 1 (Homo sapiens) (UniProt Q99828)
Sequence (Q99828 whole entry, looked up): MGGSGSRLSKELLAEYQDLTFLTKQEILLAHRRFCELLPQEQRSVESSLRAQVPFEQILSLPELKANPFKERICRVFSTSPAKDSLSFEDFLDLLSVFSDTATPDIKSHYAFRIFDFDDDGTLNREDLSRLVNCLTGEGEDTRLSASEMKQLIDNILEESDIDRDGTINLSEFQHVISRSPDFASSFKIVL
Test: Primary qHTS for Identification of Calcium Integrin Binding Protein 1 (CIB1) Competitor (AID 1508620); further: top concentration of the series differs between compounds
Conditions: CIB1-GST / FITC-alphaIIb peptide fluorescence polarization; series mostly up to 57.7 µM
In short: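 Fluorescence polarization competition: GST-tagged CIB1 (1 uM final) preincubated with compound 15 min at room temperature, then FITC-labelled alphaIIb peptide (100 nM final) added. After 15 min at room temperature, polarization read at Ex 480/Em 540.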

Row | Compound | Potency | activity change, negative = inhibition
1 | CC1(COc2ccc3c(c2)ncn3-c2ccc3cccc(N4CCC(N)CC4)c3n2)COC1 | inactive | 
2 | COc1cc2ncn(-c3cc(OCc4ccccc4S(C)(=O)=O)c(C#N)s3)c2cc1OC | inactive | 
3 | COc1ccc(-c2oc3c(CC=C(C)C)c(O)cc(O)c3c(=O)c2O)cc1 | inactive | 
4 | CC(C)CNc1ccnc(NCc2csc(-c3ccccc3)n2)n1 | inactive | 
5 | Nc1ncnc2c1ncn2[C@@H]1O[C@H](CO)[C@@H](O)[C@@H]1O | inactive | 
6 | C[C@@H](O[C@H]1OCCN(Cc2n[nH]c(=O)[nH]2)[C@@H]1c1ccc(F)cc1)c1cc(C(F)(F)F)cc(C(F)(F)F)c1 | inactive | 
7 | Cc1nc2c([nH]1)CCN(C(=O)c1ccc(NC(=O)c3ccccc3-c3ccccc3)cc1)c1ccccc1-2 | inactive | 
8 | CCCCOCCOc1nc(-c2ccc(C(=O)O)c(F)c2)sc1C | inactive | 
9 | CC(C)c1c(C(=O)Nc2ccccc2)c(-c2ccccc2)c(-c2ccc(F)cc2)n1CC[C@H](O)C[C@@H](O)CC(=O)O | inactive | 
10 | CNC1CCC(N(Cc2cccc(-c3ccncc3)c2)C(=O)c2sc3ccccc3c2Cl)CC1 (stereo unspecified) | inactive | 
11 | O=C1NC(=O)C(=Cc2ccc(-c3ccc(F)cc3O)o2)S1 | inactive | 
12 | CCCCCCCCCCCCCCCC(=O)O[C@H]1[C@@H](O)[C@@H](O)[C@@H]([C@H](NC(=O)[C@@H]2C[C@@H](CCC)CN2C)[C@H](C)Cl)O[C@@H]1SC | inactive | 
13 | Oc1ccc(C=Cc2cc(O)cc(O)c2)cc1 | inactive | 
14 | N#CC(c1ccnc(NCCc2cccnc2)n1)c1nc2ccccc2s1 (stereo unspecified) | inactive | 
15 | COc1nc(C)cnc1NS(=O)(=O)c1cccnc1-c1ccc(-c2nnco2)cc1 | inactive | 
16 | CC(C)n1c(C=C[C@H](O)C[C@H](O)CC(=O)O)c(-c2ccc(F)cc2)c2ccccc21 | inactive | 
17 | Cc1ccc(NC(=O)c2cccc(N(C)C)c2)cc1NC(=O)c1ccc(O)cc1 | inactive | 
18 | COc1cc2c(cc1OC)[C@@H]1Cc3ccc(OC)c(OC)c3CN1CC2 | inactive | 

Row | Compound | Potency | activity change, negative = inhibition
19 | C[C@@H]1[C@H](C)CC[C@]2(C(=O)O)CC[C@]3(C)C(=CC[C@@H]4[C@@]5(C)CC[C@H](O)C(C)(C)[C@H]5CC[C@]43C)[C@@H]12 | inactive | 
20 | Cc1nn(Cc2ccccc2Cl)c(C)c1CN(C)CC(O)COc1ccc(Cl)cc1 (stereo unspecified) | inactive | 
21 | CC=C(C(=CC)c1ccc(O)cc1)c1ccc(O)cc1 | inactive | 
22 | CCNC(=O)[C@H]1O[C@@H](n2cnc3c(N)nc(NCCc4ccc(CCC(=O)O)cc4)nc32)[C@H](O)[C@H]1O | inactive | 
23 | Cc1cccc(-c2[nH]c(C(C)(C)C)nc2-c2ccc3c(c2)OCO3)n1 | inactive | 
24 | CNC(=O)c1cc(COc2nnc(Nc3ccc(Cl)cc3)c3ccoc23)ccn1 | inactive | 
25 | CCNC(=O)CCCC=CC[C@@H]1[C@H](C=CC(O)CCc2ccccc2)[C@@H](O)C[C@@H]1O (stereo partly specified) | inactive | 
26 | CCCC1OC2C[C@@H]3[C@H]4CCC5=CC(=O)C=C[C@]5(C)[C@H]4C(O)C[C@]3(C)[C@]2(C(=O)CO)O1 (stereo partly specified) | inactive | 
27 | CO[C@H]1C=CO[C@@]2(C)Oc3c(C)c(O)c4c(O)c(c(C=NN5CCN(C)CC5)c(O)c4c3C2=O)NC(=O)C(C)=CC=C[C@H](C)[C@H](O)[C@@H](C)[C@@H](O)[C@@H](C)[C@H](OC(C)=O)[C@H]1C |  | -2.55% [at 12.4 µM] (inactive)
28 | c1cc(OCCN2CCCCC2)cc(-c2n[nH]c3ccc(-c4ncn[nH]4)cc23)c1 | inactive | 
29 | CC(C)(C)c1[nH]cnc1C=c1[nH]c(=O)c(=Cc2ccccc2)[nH]c1=O | inactive | 
30 | COc1nccc(-c2c(-c3ccc(F)cc3)ncn2C2CCC(O)CC2)n1 (stereo unspecified) | inactive | 
31 | COc1ccc2cc1Oc1ccc(cc1)C[C@H]1c3cc(c(OC)cc3CCN1C)Oc1c(OC)c(OC)cc3c1[C@H](C2)N(C)CC3 | inactive | 
32 | CC(C)(OCc1nn(Cc2ccccc2)c2ccccc12)C(=O)O | inactive | 
33 | Cc1ccc(S(=O)(=O)OCC(=O)Nc2ccc(C(=O)O)c(O)c2)cc1 | inactive | 
34 | CC[C@H](NC(=O)[C@H](C)NC)C(=O)N1C[C@@H](O)C[C@H]1Cc1c(-c2[nH]c3cc(F)ccc3c2C[C@H]2C[C@H](O)CN2C(=O)[C@H](CC)NC(=O)[C@H](C)NC)[nH]c2cc(F)ccc12 | inactive | 
35 | O=C(Nc1cccc(C(F)(F)F)c1)Nc1cc(S(=O)(=O)NC2CC2)ccc1-c1ccsc1 | inactive | 
36 | CO[C@H]1/C=C\O[C@@]2(C)Oc3c(C)c(O)c4c(O)c(c5c(nc6cc(C)ccn65)c4c3C2=O)NC(=O)C(C)=CC=C[C@H](C)[C@H](O)[C@@H](C)[C@@H](O)[C@@H](C)[C@H](OC(C)=O)[C@H]1C | inactive | 
